{"source": "PubChem BioAssay AID720518", "about": "(National Center for Advancing Translational Sciences (NCATS), 2013)", "note": "Records with an inconclusive call do not appear. Values without a mark were called inactive. Calls come from the whole dose curve.", "data": [{"test": "qHTS for Inhibitors of Cell Surface uPA Generation: Wild-type Protective Antigen (WT-PrAg) Counterscreen for Cherry-picked Compounds; note: 0% is about no effect", "conditions": "cells, WT protective antigen toxicity counterscreen; series mostly up to 115 µM; activity (protection): at the top concentration", "units": {"activity (protection)": "%"}, "values": [{"smiles": "CCN(CC(=O)Nc1c(F)cccc1F)C(=O)c1ccc(-c2ccc(C(C)=O)cc2)o1", "activity (protection)": -1.23}, {"smiles": "Clc1ccccc1N1CCN(c2ncnc3nc[nH]c23)CC1", "activity (protection)": -0.131}, {"smiles": "COc1ccc(-c2nn(CCC#N)cc2C(=O)Nc2ccccc2)cc1OC", "activity (protection)": -0.28}, {"smiles": "COc1ccc(CCN=c2c([N+](=O)[O-])nn(-c3cccc(C)c3)n2O)cc1OC", "activity (protection)": -2.53}, {"smiles": "COc1ccc(C[C@@H]2OC3(C=CC(=O)C=C3)O[C@H]2Cc2ccc(OC)cc2)cc1", "activity (protection)": -2.08}, {"smiles": "O=C(OCC(=O)N1CCOCC1)c1c(Cl)ccc(Cl)c1Cl", "activity (protection)": -0.419}, {"smiles": "Cc1ccc(S(=O)(=O)N2CCOCC2)cc1C(=O)OC1CCOC1=O", "note": "(stereo not given)", "activity (protection)": -1.14}, {"smiles": "CCC(=O)N(Cc1cc2ccc(C)cc2[nH]c1=O)c1ccccc1OC", "activity (protection)": -0.972}, {"smiles": "COC(=O)CCNS(=O)(=O)c1ccc2nsnc2c1", "activity (protection)": -0.224}, {"smiles": "CN1CCN(c2ccc(S(=O)(=O)N3CCOCC3)cc2NC(=O)CSCc2ccccc2)CC1", "activity (protection)": 0.65}, {"smiles": "COc1ccc(CN2CCNC(=O)C2CC(=O)NCC2CCOCC2)cc1C", "note": "(stereo not given)", "activity (protection)": -0.406}, {"smiles": "O=S(=O)(/N=C(/c1ccccc1)N1CCOCC1)c1ccc(F)cc1F", "activity (protection)": 0.385}, {"smiles": "COc1ccc(S(=O)(=O)N2CCN(Cc3ccccc3)CC2)c(C)c1", "activity (protection)": -1.97}, {"smiles": "CC(C(=O)Nc1nccs1)c1ccc([N+](=O)[O-])cc1", "note": "(stereo not given)", "activity (protection)": 4.26}, {"smiles": "COc1ccc(NC(=O)CN2C(=O)CSc3ncccc32)cc1", "activity (protection)": 1.25}, {"smiles": "CC(=O)Nc1ccc(NC(=O)CCCCCN2C(=O)c3ccccc3C2=O)cc1", "activity (protection)": -0.858}, {"smiles": "COc1ccc(-c2cccc(-c3cc(=O)oc4cc(OC)c(OC)c(OC)c34)c2)cc1", "activity (protection)": -1.14}, {"smiles": "CCN(c1ccc(OC)cc1)S(=O)(=O)c1ccc2c(c1)NC(=O)CS2", "activity (protection)": -1.04}, {"smiles": "CCCCCOC(=O)C1=C(C)NC(=O)NC1c1ccccc1", "note": "(stereo not given)", "activity (protection)": 0.914}, {"smiles": "COc1cccc(NC(=O)CN(C)C(=O)c2csc3c2CCCC3)c1", "activity (protection)": 3.05}, {"smiles": "CCN(CC)C(=O)Cn1cc(/C=C(\\C#N)C(=O)NC2CC2)c2ccccc21", "activity (protection)": 2.13}, {"smiles": "CCOC(=O)c1cc(-c2ccccc2C)n(CC2CC(c3ccc(OC)cc3)=NO2)n1", "note": "(stereo not given)", "activity (protection)": -2.18}, {"smiles": "CC(=O)N1CCN(C(=O)CSc2cc(C)c(Br)cc2C)CC1", "activity (protection)": -0.948}, {"smiles": "COc1ccc2nc(C)cc(Nc3ccccc3O)c2c1", "activity (protection)": -2.51}, {"smiles": "Cc1ccc(NS(=O)(=O)c2c(C)nc3sccn3c2=O)c(C)c1", "activity (protection)": -0.69}, {"smiles": "O=C(C1=C[C@H](c2ccccc2)C[C@H](OCCCCO)O1)N1CCN(Cc2ccc3c(c2)OCO3)CC1", "activity (protection)": -2.28}, {"smiles": "NC(=O)c1ccccc1NC(=O)CC12CC3CC(CC(C3)C1)C2", "activity (protection)": -1.39}, {"smiles": "Cn1c(=O)n(CC(=O)O)c(=O)c2c1nc1n2CCCN1CCc1ccccc1", "activity (protection)": -1.35}, {"smiles": "Cc1[nH]c2ccc(C(=O)OC(C)C(=O)NC3CCCCC3C)cc2c1C", "note": "(stereo not given)", "activity (protection)": -2.39}, {"smiles": "Cc1cc(C)cc(NC(=O)COC(=O)CCn2c(C)csc2=O)c1", "activity (protection)": 0.0327}, {"smiles": "C[C@@H](CSc1ccccc1)CN1CC[C@H](O)CCC1=O", "activity (protection)": 0.0232}, {"smiles": "COc1ccc(/C=N/NC(=O)COc2ccc3ccccc3c2)c(C(=O)O)c1OC", "activity (protection)": -1.41}, {"smiles": "Cn1nc(N2CCN(S(=O)(=O)c3ccccc3)CC2)c(=O)n(C)c1=O", "activity (protection)": -0.197}, {"smiles": "COc1cc(/C=N/NC(=O)Cc2csc(C)n2)ccc1OCC(C)C", "activity (protection)": -0.127}, {"smiles": "COc1ccc(C(=O)c2sc(Nc3ccccc3)nc2N)cc1", "activity (protection)": 5.73}, {"smiles": "Cc1cccc(N2C(=O)N3[C@H](c4ccc(F)cc4)[C@@H]4C(=O)N(C5CCCCC5)C(=O)[C@@H]4[C@]3(Cc3ccc(Cl)cc3)C2=O)c1", "activity (protection)": 8.87}, {"smiles": "Cc1cccc(C)c1NC(=O)c1c(O)c2ccccc2[nH]c1=O", "activity (protection)": -2.65}, {"smiles": "CC1Cc2nc(SCC(=O)N3CCCC3)n(C)c(=O)c2S1", "note": "(stereo not given)", "activity (protection)": -2.11}, {"smiles": "CC(=O)COc1ccc2c(-c3cccc([N+](=O)[O-])c3)cc(=O)oc2c1", "activity (protection)": -2.02}, {"smiles": "COc1cccc(C2CC(c3ccc(C)cc3)n3ncnc3N2)c1", "note": "(stereo not given)", "activity (protection)": 0.394}]}]}
